Consider four compounds from PubChem BioAssay (EPA / NIEHS).

In assay [1] the target is CCAAT/enhancer-binding protein beta (Homo sapiens) (UniProt P17676). Put plainly: ATG_C_EBP_CIS: Attagene CIS-FACTORIAL HepG2 Assay for human CCAAT/Enhancer Binding Protein (C/EBP) beta (AID 2282927). The note with it: HepG2 Attagene cis-factorial transcription factor reporter; actives raise or lower the signal. The gist of the method: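 Following a 24 h incubation with test chemical, transfected HepG2 cells yielded RNA whose reporter transcripts were quantified by RT-PCR and fluorescent capillary electrophoresis, with DMSO serving as baseline for bidirectional fitting.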
Chain of CCAAT/enhancer-binding protein beta (Homo sapiens) (P17676 whole entry, looked up): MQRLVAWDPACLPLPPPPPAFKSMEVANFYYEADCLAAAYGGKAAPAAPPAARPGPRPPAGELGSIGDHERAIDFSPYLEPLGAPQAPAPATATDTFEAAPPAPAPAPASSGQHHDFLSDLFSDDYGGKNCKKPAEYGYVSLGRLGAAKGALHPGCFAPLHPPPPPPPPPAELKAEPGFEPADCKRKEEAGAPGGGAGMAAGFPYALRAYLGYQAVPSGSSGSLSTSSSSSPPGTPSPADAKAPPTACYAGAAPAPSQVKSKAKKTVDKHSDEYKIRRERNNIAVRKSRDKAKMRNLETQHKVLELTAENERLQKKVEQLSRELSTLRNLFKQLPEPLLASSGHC

Assay [2] in a line: ATG_DR4_LXR_CIS: Attagene CIS-FACTORIAL HepG2 Assay for human Liver X Receptor (LXR), DR4 submotif (AID 2282929). The note with it: HepG2 Attagene DR4 cis-reporter, mRNA transcription; actives raise or lower the signal. The gist of the method: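 After transient transfection with multiplexed cis-promoter reporter units, HepG2 cells received test chemicals for 24 h. Reporter mRNA induction, detected by fluorescence after RT-PCR and capillary electrophoresis, was scored relative to DMSO.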

Assay [3] is described as follows: ATG_AP_2_CIS: Attagene CIS-FACTORIAL HepG2 Assay for human Activator Protein 2 (AP-2) (AID 2282932). The following applies: HepG2 AP-2 cis-reporter, Attagene transcription factor profiling; actives raise or lower the signal. The gist of the method: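 Bidirectional curve fitting against DMSO was applied to reporter mRNA signals from HepG2 cells 24 h after dosing. Cis-promoter reporter units, transiently transfected, were read by RT-PCR plus capillary electrophoresis.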

The target of assay [4] is Transcription factor E2F1 (Homo sapiens) (UniProt Q01094). Briefly: ATG_E2F_CIS: Attagene CIS-FACTORIAL HepG2 Assay for human E2F Transcription Factor 1 (AID 2282935). The following applies: HepG2 Attagene cis-reporter, E2F reporter RNA transcripts; actives raise or lower the signal. The method, boiled down:
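Multiplexed cis-reporter assay: HepG2, transient transfection, 24 h dosing, mRNA quantitation by labeled RT-PCR and CE.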

Assay [5] in a line: ATG_E_Box_CIS: Attagene CIS-FACTORIAL HepG2 Assay for human Enhancer Box (E-box) (AID 2282936). The following applies: HepG2 E-box cis-reporter transcription, actives raise or lower the signal. The gist of the method:
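Multiplexed CIS reporter system in transiently transfected HepG2 cells measures native transcription factor activity. Reporter RNA after 24 h exposure is profiled by RT-PCR-capillary electrophoresis.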

The nature of assay [6]: ATG_M_19_CIS: Attagene CIS-FACTORIAL HepG2 Assay for M19 Transcription Factor (Internal Marker) (AID 2282939). The following applies: HepG2 Attagene CIS-FACTORIAL M19 internal marker reporter; actives raise or lower the signal. The gist of the method:
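Signals come from fluorescence of labelled reporter-specific PCR fragments resolved by capillary electrophoresis, following 24 h treatment of HepG2 cells transfected with cis-promoter reporter units; activity was fitted in both directions relative to DMSO.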

Assay [7] in a line: ATG_GLI_CIS: Attagene CIS-FACTORIAL HepG2 Assay for human Zinc Finger Protein GLI1 (AID 2282945). The note with it: HepG2, Attagene cis-factorial reporter mRNA, GLI element; actives raise or lower the signal. The gist of the method: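 HepG2 cells transiently transfected with cis-promoter multiplexed reporter units report endogenous transcription factor activity. After 24 h chemical exposure, reporter mRNA was quantified by RT-PCR, 6-FAM labelling, HpaI digestion and capillary electrophoresis, with bidirectional fitting against DMSO.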

The nature of assay [8]: ATG_ISRE_CIS: Attagene CIS-FACTORIAL HepG2 Assay for human Interferon Regulatory Factor 1 (IRF1) binding to an Interferon-Stimulated Response Element (ISRE) (AID 2282948). The note with it: HepG2 ISRE cis-reporter (Attagene), mRNA transcription readout; actives raise or lower the signal. The method, boiled down:
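Transfected HepG2 (multiple reporter transcription units, cis elements) dosed 24 h. RNA → oligo(dT) RT → PCR → 6-FAM primer extension → HpaI → CE. DMSO = negative control/baseline.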

Assay [9] in a line: ATG_M_32_CIS: Attagene CIS-FACTORIAL HepG2 Assay for M32 Transcription Factor (Internal Marker) (AID 2282949).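 Note: background control marker of the multiplexed CIS panel rather than a real target.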 The following applies: HepG2 Attagene cis-factorial M32 reporter, mRNA; actives raise or lower the signal. The gist of the method:
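Fluorescent capillary electrophoresis peaks of HpaI-digested, FAM-labelled RT-PCR reporter products give the signal. Source: transiently transfected human liver HepG2 cells, 24 h after chemical dosing; bidirectional fitting against DMSO.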

The nature of assay [10]: ATG_PXRE_CIS: Attagene CIS-FACTORIAL HepG2 Assay for human Pregnane X Receptor Element (PXRE) (AID 2282957). The following applies: HepG2 Attagene CIS-FACTORIAL PXRE reporter, mRNA; actives raise or lower the signal. The gist of the method: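 Cis-element reporter mRNA in human hepatoma HepG2 cells is measured 24 h post-dosing by RT-PCR, primer-extension labeling and capillary electrophoresis; gain or loss of signal is fitted relative to DMSO.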

Assay [11] in a line: ATG_Sox_CIS: Attagene CIS-FACTORIAL HepG2 Assay for human SRY-box transcription factor (SOX) (AID 2282960). The note with it: HepG2 Attagene cis-factorial SOX reporter, mRNA; actives raise or lower the signal. The gist of the method: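 Using transiently transfected HepG2 cells, reporter transcription driven by cis elements was assessed 24 h after dosing. Signal was fluorescence of capillary-separated RT-PCR products, with DMSO defining baseline activity.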

The target in assay [12] is Transcription factor Sp1 (Homo sapiens) (UniProt P08047). Briefly: ATG_Sp1_CIS: Attagene CIS-FACTORIAL HepG2 Assay for human Specificity Protein 1 (Sp1) (AID 2282961). The following applies: HepG2 Sp1 cis-reporter transcription, actives raise or lower the signal. The gist of the method:
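After transient transfection of HepG2 cells with cis-promoter reporter units and 24 h chemical treatment, reporter transcripts were quantified by RT-PCR and capillary electrophoresis fluorescence. Gain- and loss-of-signal fitted against DMSO.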

Assay [13] has as its target Signal transducer and activator of transcription 3 (Homo sapiens) (UniProt P40763). Briefly: ATG_STAT3_CIS: Attagene CIS-FACTORIAL HepG2 Assay for human Signal Transducer and Activator of Transcription 3 (STAT3) (AID 2282963). The following applies: HepG2, Attagene cis-factorial STAT3 reporter transcription; actives raise or lower the signal. The gist of the method: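 Transcript-level reporter assay. HepG2 transient MRTU transfection, 24 h exposure, fluorescence detection after RT-PCR and CE; DMSO baseline.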

Assay [14] in a line: ATG_TA_CIS: Attagene CIS-FACTORIAL HepG2 Assay for human TA Basal Promoter (AID 2282964). The following applies: HepG2 Attagene CIS-factorial TA basal promoter reporter; actives raise or lower the signal. The gist of the method: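 Fluorescence from labelled RT-PCR reporter fragments, separated by capillary electrophoresis, gives the signal. Cells: HepG2 transiently carrying multiple reporter units, 24 h chemical dosing. Gain or loss relative to DMSO.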

A short description of assay [15]: ATG_TCF_b_cat_CIS: Attagene CIS-FACTORIAL HepG2 Assay for human T-Cell-Factor with beta-catenin (TCF/b-cat) (AID 2282965). The following applies: HepG2 TCF/beta-catenin cis-reporter transcription, actives raise or lower the signal. The gist of the method: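 Using capillary electrophoresis as the read-out, labelled reporter cDNA fragments from transiently transfected HepG2 were sized and quantified. Exposure lasted 24 hours; activity in either direction was referenced to DMSO.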

Assay [16] in a line: ATG_TAL_CIS: Attagene CIS-FACTORIAL HepG2 Assay for human TAL Basal Promoter (AID 2282966).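 Note: background control endpoint measuring basal TAL promoter reporter mRNA not a specific factor.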 The following applies: HepG2 Attagene cis-factorial TAL promoter reporter; actives raise or lower the signal. The method, boiled down:
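In this cell-based multiplex, HepG2 liver cells bearing cis-promoter reporter constructs are dosed for 24 hours. Total RNA is reverse-transcribed and amplified, labelled fragments are sized by capillary electrophoresis, and signal changes are fitted bidirectionally versus DMSO.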

Assay [17] addresses X-box-binding protein 1 (Homo sapiens) (UniProt P17861). Put plainly: ATG_Xbp1_CIS: Attagene CIS-FACTORIAL HepG2 Assay for human X-box Binding Protein 1 (XBP1) (AID 2282972). The note with it: HepG2 XBP1 cis-element reporter, Attagene multiplex; actives raise or lower the signal. The method, boiled down:
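HepG2, transient MRTU transfection (cis-promoter driven), 24 h compound exposure. Total RNA → oligo(dT) RT → PCR → 6-FAM labeling → HpaI cut → CE. Bidirectional fit vs DMSO.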

The target in assay [18] is Transcriptional activator Myb (Homo sapiens) (UniProt P10242). Put plainly: ATG_Myb_CIS: Attagene CIS-FACTORIAL HepG2 Assay for human Myeloblastosis (Myb) Proto-Oncogene Transcription Factor (AID 2282986). The note with it: HepG2 Attagene CIS-FACTORIAL Myb reporter transcription; actives raise or lower the signal. The gist of the method: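 Multiplexed cis-reporter system in HepG2: transient transfection, 24 h treatment, mRNA readout by RT-PCR and capillary electrophoresis. Both increases and decreases are scored versus DMSO negative control.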
Chain of Transcriptional activator Myb (Homo sapiens) (P10242 whole entry, looked up): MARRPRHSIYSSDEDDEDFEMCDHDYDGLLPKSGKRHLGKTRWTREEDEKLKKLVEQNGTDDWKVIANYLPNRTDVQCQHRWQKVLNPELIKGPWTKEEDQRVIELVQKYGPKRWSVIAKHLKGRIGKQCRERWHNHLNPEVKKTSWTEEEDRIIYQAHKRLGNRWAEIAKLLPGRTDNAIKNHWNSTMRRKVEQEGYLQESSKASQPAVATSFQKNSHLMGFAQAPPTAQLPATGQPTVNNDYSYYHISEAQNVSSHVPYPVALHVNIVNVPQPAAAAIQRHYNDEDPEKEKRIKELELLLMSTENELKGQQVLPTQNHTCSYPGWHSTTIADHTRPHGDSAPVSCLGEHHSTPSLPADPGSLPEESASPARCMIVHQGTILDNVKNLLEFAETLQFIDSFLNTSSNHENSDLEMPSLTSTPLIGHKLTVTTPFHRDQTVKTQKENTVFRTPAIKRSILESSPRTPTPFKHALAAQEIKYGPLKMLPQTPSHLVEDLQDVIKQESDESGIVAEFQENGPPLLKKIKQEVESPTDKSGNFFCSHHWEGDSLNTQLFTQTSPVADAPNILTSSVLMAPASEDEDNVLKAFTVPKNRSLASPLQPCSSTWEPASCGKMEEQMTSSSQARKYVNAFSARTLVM

Assay [19] addresses Myc proto-oncogene protein (Homo sapiens) (UniProt P01106). Briefly: ATG_Myc_CIS: Attagene CIS-FACTORIAL HepG2 Assay for human Myelocytomatosis (Myc) Proto-Oncogene Transcription Factor (AID 2282990). The note with it: HepG2, Attagene cis-reporter transcription factor activity; actives raise or lower the signal. The gist of the method: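 Multiplexed cis-reporter transcription in HepG2 cells after 24 h chemical treatment. Reporter mRNA measured by RT-PCR and capillary electrophoresis fluorescence; activity fitted bidirectionally against DMSO control.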

A short description of assay [20]: ATG_Oct_MLP_CIS: Attagene CIS-FACTORIAL HepG2 Assay for human Octamer-Binding Transcription Factor (Oct) (AID 2282993). The note with it: HepG2 Attagene cis-factorial Oct reporter, mRNA; actives raise or lower the signal. The gist of the method:
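HepG2, transient MRTU transfection, cis promoter elements; 24 h dosing; RT-PCR/CE fluorescence read-out of reporter mRNA; fit both directions vs DMSO.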

The source made the active and inactive calls. Rule for the calls: active = hit-call score of the fitted dose curve at least 0.9, where 1 is the maximum; inactive = score below 0.9.

Chain of Transcription factor E2F1 (Homo sapiens) (Q01094 whole entry, looked up): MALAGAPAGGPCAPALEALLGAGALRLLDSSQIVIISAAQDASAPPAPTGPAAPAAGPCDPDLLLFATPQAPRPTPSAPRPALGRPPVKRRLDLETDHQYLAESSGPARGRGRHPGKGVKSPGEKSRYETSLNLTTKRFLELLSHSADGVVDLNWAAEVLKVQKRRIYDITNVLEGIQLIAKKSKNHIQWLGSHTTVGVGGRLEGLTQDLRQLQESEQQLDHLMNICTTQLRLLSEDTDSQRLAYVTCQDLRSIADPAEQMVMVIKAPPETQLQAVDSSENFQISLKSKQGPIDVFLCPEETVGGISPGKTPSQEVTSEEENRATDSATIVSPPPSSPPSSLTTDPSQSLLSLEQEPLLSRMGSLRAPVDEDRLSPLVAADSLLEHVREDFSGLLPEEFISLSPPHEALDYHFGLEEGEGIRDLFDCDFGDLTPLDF
Chain of Signal transducer and activator of transcription 3 (Homo sapiens) (P40763 whole entry, looked up): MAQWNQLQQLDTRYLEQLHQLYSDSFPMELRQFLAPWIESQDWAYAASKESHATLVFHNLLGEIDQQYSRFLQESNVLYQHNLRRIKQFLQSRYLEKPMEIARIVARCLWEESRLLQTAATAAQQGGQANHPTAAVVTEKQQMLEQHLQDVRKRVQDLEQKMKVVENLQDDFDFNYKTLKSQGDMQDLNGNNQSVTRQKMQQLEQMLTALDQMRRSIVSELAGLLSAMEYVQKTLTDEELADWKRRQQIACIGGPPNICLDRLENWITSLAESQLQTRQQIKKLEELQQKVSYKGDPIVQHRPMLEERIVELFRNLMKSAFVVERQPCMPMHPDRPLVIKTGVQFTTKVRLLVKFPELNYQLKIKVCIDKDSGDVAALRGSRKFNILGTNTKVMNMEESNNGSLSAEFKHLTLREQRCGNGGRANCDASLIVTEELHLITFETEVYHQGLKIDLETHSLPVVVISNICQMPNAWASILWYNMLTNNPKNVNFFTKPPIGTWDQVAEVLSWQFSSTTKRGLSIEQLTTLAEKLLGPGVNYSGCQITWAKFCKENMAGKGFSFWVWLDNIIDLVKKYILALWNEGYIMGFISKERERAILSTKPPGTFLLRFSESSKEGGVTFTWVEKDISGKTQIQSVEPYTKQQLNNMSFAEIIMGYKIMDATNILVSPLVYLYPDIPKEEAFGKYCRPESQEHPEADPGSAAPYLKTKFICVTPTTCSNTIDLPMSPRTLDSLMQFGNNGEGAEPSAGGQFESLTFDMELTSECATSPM
Chain of X-box-binding protein 1 (Homo sapiens) (P17861 whole entry, looked up): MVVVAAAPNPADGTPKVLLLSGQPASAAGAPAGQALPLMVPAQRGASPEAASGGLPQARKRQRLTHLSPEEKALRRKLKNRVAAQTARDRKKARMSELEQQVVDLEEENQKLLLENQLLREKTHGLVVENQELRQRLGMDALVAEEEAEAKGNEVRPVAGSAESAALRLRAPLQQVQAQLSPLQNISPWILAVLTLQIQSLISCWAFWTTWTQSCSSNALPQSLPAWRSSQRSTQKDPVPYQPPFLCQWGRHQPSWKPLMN
Chain of Myc proto-oncogene protein (Homo sapiens) (P01106 whole entry, looked up): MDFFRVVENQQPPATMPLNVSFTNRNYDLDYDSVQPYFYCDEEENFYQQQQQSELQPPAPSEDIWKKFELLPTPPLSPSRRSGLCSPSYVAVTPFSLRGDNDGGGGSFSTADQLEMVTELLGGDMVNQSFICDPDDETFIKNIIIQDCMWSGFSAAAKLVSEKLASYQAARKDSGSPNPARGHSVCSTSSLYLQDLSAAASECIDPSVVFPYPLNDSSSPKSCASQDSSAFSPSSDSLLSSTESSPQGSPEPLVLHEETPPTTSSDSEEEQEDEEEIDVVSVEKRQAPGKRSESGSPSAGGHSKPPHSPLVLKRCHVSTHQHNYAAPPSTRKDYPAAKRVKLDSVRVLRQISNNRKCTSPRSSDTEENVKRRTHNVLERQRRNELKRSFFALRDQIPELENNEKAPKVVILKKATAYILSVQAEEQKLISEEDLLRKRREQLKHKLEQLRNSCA
Chain of Transcription factor Sp1 (Homo sapiens) (P08047 whole entry, looked up): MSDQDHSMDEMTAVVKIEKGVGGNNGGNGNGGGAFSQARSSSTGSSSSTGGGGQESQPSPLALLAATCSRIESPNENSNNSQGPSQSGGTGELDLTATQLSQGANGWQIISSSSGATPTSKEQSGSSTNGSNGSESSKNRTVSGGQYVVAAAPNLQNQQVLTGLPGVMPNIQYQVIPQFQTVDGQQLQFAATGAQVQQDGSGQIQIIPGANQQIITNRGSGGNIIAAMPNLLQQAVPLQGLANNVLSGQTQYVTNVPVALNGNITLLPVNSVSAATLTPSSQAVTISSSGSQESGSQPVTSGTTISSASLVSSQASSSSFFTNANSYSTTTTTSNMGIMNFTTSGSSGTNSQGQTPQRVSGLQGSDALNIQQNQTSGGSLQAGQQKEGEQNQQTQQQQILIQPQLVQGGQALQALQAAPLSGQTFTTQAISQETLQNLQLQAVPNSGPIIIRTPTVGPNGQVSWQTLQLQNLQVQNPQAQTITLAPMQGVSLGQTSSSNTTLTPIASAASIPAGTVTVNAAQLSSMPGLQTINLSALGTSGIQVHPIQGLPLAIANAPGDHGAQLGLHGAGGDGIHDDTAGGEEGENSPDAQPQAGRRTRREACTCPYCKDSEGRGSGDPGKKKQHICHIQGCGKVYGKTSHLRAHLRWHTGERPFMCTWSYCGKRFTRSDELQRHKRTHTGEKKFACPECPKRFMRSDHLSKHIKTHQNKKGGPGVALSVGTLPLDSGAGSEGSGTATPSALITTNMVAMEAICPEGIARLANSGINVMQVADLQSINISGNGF

Turning to `CCCCCCC1CCOC1=O` (stereo not given), the result in [1], in assay [2], in assay [3], in assay [4], in [5] and in [6] was inactive. Also, the call in assay [7], in assay [8], in [9], in assay [11], in assay [12] and in assay [13] was inactive. The outcome in assay [14], in [15], in [16], in assay [17], in assay [18] and in assay [19] was inactive. In addition, in [20], the result was inactive. Further, the AC50 in assay [10] was 100 µM (active).

In the case of `[Cl][Sb]([Cl])[Cl]`, the outcome in assay [1], in assay [2], in assay [3], in [4], in [5] and in assay [6] was inactive. The result in assay [7], in [8], in assay [9], in assay [10], in assay [11] and in [12] was inactive. Besides, the result in assay [13], in assay [14], in assay [16], in [18] and in [20] was inactive. Further, the AC50 in assay [15] was 186 µM (active); in assay [17], 143 µM (active); in [19], 175 µM (active).

On to `C[N+](C)=CCl`, for which the outcome in [1], in assay [2], in assay [3], in [4], in assay [5] and in assay [6] was inactive. Moreover, the outcome in [7], in [8], in assay [9], in [10], in [11] and in assay [12] was inactive. In addition, the result in assay [13], in [14], in [15], in [16], in assay [17] and in assay [18] was inactive. The call in [19] and in [20] was inactive.

For `Nc1ccccc1`, the result in assay [1], in assay [2], in [3], in [4], in [5] and in [6] was inactive. The outcome in assay [7], in assay [8], in [9], in assay [10], in assay [11] and in [12] was inactive. Also, the compound was called inactive in [13], in assay [14], in [15], in assay [16], in assay [17] and in assay [18]. The call in assay [19] and in assay [20] was inactive.

By AC50 is commonly meant the concentration giving half of the maximal activity seen.
